# PubChem BioAssay
# Records with an inconclusive call do not appear. Unmarked numbers belong to inactive results.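 The calls were made as follows: active = viability at or below 27.92% in each of two runs, the all-compound median minus 4 SD; inconclusive = no clear call, values can overlap the other calls; inactive = the rest.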
# Assay: viability of PTEN-null HCT116 cells – cell-based, HCT116 clonal line, CellTiter-Glo, pilot screen (AID 824);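 also: 0% = 20 µM Hyamine control and 100% = vehicle cell control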
# Details: HCT116 PTEN-deleted viability, 60 h, at 10 µM, active compounds read low
row,Structure (SMILES),viability [%]
1,COc1cccc(Nc2cc(C)nc3nc(C)nn23)c1,97.6
2,COc1ccc(N2CSC3=C(C#N)C(c4cc(OC)c(OC)cc4OC)CC(=O)N3C2)c(OC)c1 (stereo not drawn),76.7
3,Cc1c(C(=O)NCc2cccnc2)sc2nc(-c3ccc(F)cc3)cn12,78
4,COc1ccc(CC(=O)N2CC3(C)CC2CC(C)(C)C3)cc1OC (stereo not drawn),88.2
5,CCC(CC)C(=O)Nc1cc(C)c2c(=O)oc3ccccc3c2n1,64.2
6,CCOC(=O)N1CCN(CC(=O)Nc2cc(OCC)ccc2OCC)CC1,93.8
7,Cc1ccc2c(CC(=O)Nc3nc(C)cs3)coc2c1,80.4
8,O=C(Nc1ccccc1)N(CCc1ccncc1)C1CCCCC1,98.9
9,COc1ccc(C2C(C(=O)NCC3CCCO3)c3cc(OC)c(OC)cc3C(=O)N2C)cc1OC (stereo not drawn),99.7
10,Cc1cc(C)c(C#N)c(Nc2ccc3c(c2)OCCO3)n1,93.9
11,O=C(Cn1ncc2c(=O)oc3ccccc3c21)N1CCC(N2CCCCC2)CC1,99.8
12,CCCC(=O)Nc1nc2c(OC)ccc(OC)c2s1,90.3
13,O=C(Nc1nccs1)C1CCCN(S(=O)(=O)c2cccc3cccnc23)C1 (stereo not drawn),68.6
14,Cc1c(N=c2c(=O)c3ccccc3c2=O)c(=O)n(-c2ccccc2)n1C,95.3
15,CCOCCOC(=O)C1=C(C)NC2=C(C(=O)CC(c3cccs3)C2)C1c1ccsc1 (stereo not drawn),89.2
16,COc1ccc(CN2CCN(c3ncccn3)CC2)c(OC)c1,89.3
17,Cc1cc(Nc2ccc(F)cc2Cl)n2nc(C)nc2n1,99.6
18,COC(=O)C1C(=O)C=C(N2CCOCC2)CC1(C)C (stereo not drawn),105
19,COc1ccc(S(=O)(=O)N2CCN(c3cccc(C)c3C)CC2)cc1,90.5
20,O=C(Nc1ccccc1Cl)c1ccc2c(c1)N(Cc1ccc(F)cc1)C(=O)CS2=O (stereo not drawn),72.5
21,CCOC(=O)c1cc2c(=O)n3cccc(C)c3nc2n(CCCOC)c1=NC(=O)c1cccnc1,92.2
22,Cc1cccc(OCCCCCNCCO)c1,94.6
23,COc1ccc(OC)c(Nc2cc(C)nc3nc(C)nn23)c1,57.4
